The record followed here is the antibiotic and cytotoxicity screens of Wong et al. (2023).

The campaign covered roughly 39,000 compounds. About 3,300 (8.5%) were called active. For the sample, actives were picked, then their nearest neighbours and some compounds at random.

This assay relates to HepG2. The assay can be described thus: cytotoxicity call (relative viability < 0.9). The note with it: 10 µM.
For `CC(C)NC(=O)Nc1ccc2c(c1)C(=O)N([C@H](C)CO)C[C@@H](C)[C@H](CN(C)S(=O)(=O)c1cn(C)cn1)O2`, the cytotoxicity call is “inactive”. As for `Nc1ncnc2c1ncn2[C@@H]1O[C@H](C[C@@H](N)CC[C@H](N)C(=O)O)[C@@H](O)[C@H]1O`, the entry is “inactive”. As for `C[C@@H]1CN([C@@H](C)CO)C(=O)c2cc(NC(=O)c3ccccc3)ccc2O[C@@H](C)CCCCO[C@H]1CN(C)C(=O)Nc1cccc2ccccc12`, the entry is “active”; as for `O=C1N[C@H](Cc2c[nH]c3ccccc23)COC(=O)[C@@H](Cc2ccc(F)cc2)CCC=CC[C@H]1CC(=O)N(CCO)Cc1ccccc1`, “active”. As for `CCc1cc(C(N)=O)c(N)s1`, the entry is “inactive”; as for `C[C@]12CC3CC(N)(C1)C[C@@](C)(C3)C2`, “inactive”; as for `COc1cc2c(c3ccccc13)OC(C)(C)C=C2`, “inactive”. As for `Cc1noc(C)c1NC(=O)Nc1cccc2c1O[C@@H](CN(C)S(=O)(=O)c1cn(C)cn1)[C@@H](C)CN([C@H](C)CO)C2=O`, the cytotoxicity call was “inactive”. As for `C[C@@H]1CCCCO[C@@H](CN(C)Cc2ccc(Cl)c(Cl)c2)[C@H](C)CN([C@@H](C)CO)C(=O)c2cc(NS(=O)(=O)c3cccs3)ccc2O1`, the entry is “inactive”; as for `CC1(C)CCC2(C(=O)O)CCC3(C)C(=CCC4C5(C)CCC(O)C(C)(C)C5CCC43C)C2C1` (stereo unspecified), “inactive”; as for `C[C@@H]1CN([C@@H](C)CO)C(=O)c2cc(NC(=O)CCC(F)(F)F)ccc2O[C@@H](C)CCCCO[C@@H]1CN(C)Cc1ccc(C(=O)O)cc1`, “inactive”. As for `C=CCC[C@H](Cc1ccc(F)cc1)C(=O)O[C@H](CNC(=O)[C@H](CC=C)CC(=O)N(CCO)Cc1ccccc1)c1ccccc1`, the entry is “inactive”. Turning to `CCN(CC)CCNC(C(=O)OCCC(C)C)c1ccccc1.Cl.Cl` (stereo unspecified), the cytotoxicity call was “inactive”. In the case of `CC1(C)OC2CC(=O)OCC23C1CC(=O)C1(C)C3CCC2(C)C(c3ccoc3)OC(=O)C3OC321` (stereo unspecified), the cytotoxicity call was “inactive”. As for `COc1ccc(S(=O)(=O)Nc2ccc3c(c2)C(=O)N([C@H](C)CO)C[C@H](C)[C@@H](CN(C)Cc2ccc(C(F)(F)F)cc2)OCCCC[C@H](C)O3)cc1`, the entry is “inactive”. In the case of `COc1ccccc1C#Cc1ccc2c(c1)O[C@@H](CN(C)Cc1ccncc1)[C@@H](C)CN([C@H](C)CO)S2(=O)=O`, the cytotoxicity call was “inactive”. As for `C[C@@H]1CCCCO[C@@H](CN(C)Cc2ccc(C(F)(F)F)cc2)[C@H](C)CN([C@@H](C)CO)C(=O)c2cc(NS(=O)(=O)c3ccc(Cl)cc3)ccc2O1`, the entry is “active”; as for `CC(C)C(=O)Oc1ccc(CO)cc1C(CCN(C(C)C)C(C)C)c1ccccc1.O=C(O)C=CC(=O)O` (stereo unspecified), “active”. As for `CC(C)NC(=O)Nc1ccc2c(c1)CC(=O)N([C@@H](C)CO)C[C@H](C)[C@@H](CN(C)Cc1ccc(Oc3ccccc3)cc1)O2`, the entry is “inactive”; as for `CCS(=O)(=O)N1CC[C@]2(CC1)CN([C@@H](CO)c1c2c2ccc(cc2n1C)OC)C(=O)Nc1c(noc1C)C`, “inactive”; as for `CCC(C(C)O)n1ncn(-c2ccc(N3CCN(c4ccc(OCC5COC(Cn6cncn6)(c6ccc(F)cc6F)C5)cc4)CC3)cc2)c1=O` (stereo unspecified), “active”.

As for `C[C@H](CO)N1C[C@H](C)[C@@H](CN(C)Cc2ccc(Cl)c(Cl)c2)OCCCC[C@H](C)Oc2ccc(NC(=O)C3CCCCC3)cc2C1=O`, the cytotoxicity call is “inactive”.

For the compound `Cc1noc(C)c1S(=O)(=O)Nc1ccc2c(c1)C(=O)N([C@@H](C)CO)C[C@@H](C)[C@H](CN(C)C(=O)Nc1ccc(C(F)(F)F)cc1)OCCCC[C@H](C)O2`, the cytotoxicity call is “inactive”.

Regarding `CC(C)NC(=O)Nc1ccc2c(c1)C(=O)N([C@@H](C)CO)C[C@@H](C)[C@H](CN(C)C(=O)Nc1ccc(F)cc1)OCCCC[C@H](C)O2`, the cytotoxicity call was “inactive”. As for `C[C@@H]1CN([C@@H](C)CO)C(=O)c2cc(C#Cc3ccccc3F)cnc2O[C@H]1CN(C)C(=O)Cc1ccncc1`, the entry is “inactive”; as for `C[C@@H]1CN([C@@H](C)CO)C(=O)c2cccc(NC(=O)CCCCCC(=O)Nc3ccccc3N)c2O[C@@H]1CN(C)C(=O)Nc1ccc(C(F)(F)F)cc1`, “inactive”; as for `CC(C)(O)C1CCC(C)(C2C(O)CC3(C)C4CC(OC5OC(CO)C(O)C(O)C5O)C5C(C)(C)C(OC6OCC(O)C(O)C6O)CCC56CC46CCC23C)O1` (stereo unspecified), “inactive”. As for `COc1cc(C(=O)N2CCN(CCN3C(=O)c4cccc5cccc(c45)C3=O)CC2)cc(OC)c1OC`, the entry is “inactive”; as for `NC(=O)C1(N2CCCCC2)CCN(CCCC(=O)c2ccc(F)cc2)CC1`, “inactive”. As for `C[C@H](CO)N1C[C@H](C)[C@@H](CN(C)S(=O)(=O)c2ccccc2F)Oc2ncc(C#Cc3ccccc3)cc2C1=O`, the entry is “inactive”; as for `C[C@@H]1CN([C@@H](C)CO)C(=O)Cc2cc(NC(=O)CCCCCC(=O)Nc3ccccc3N)ccc2O[C@@H]1CN(C)Cc1ccc(-c2ccccc2)cc1`, “active”; as for `NC(Cc1ccc(O)c(O)c1)C(=O)O` (stereo unspecified), “active”. As to `C[C@@H]1CN([C@H](C)CO)C(=O)c2cccc(NC(=O)Nc3cccc4ccccc34)c2O[C@@H]1CN(C)S(=O)(=O)c1ccc(F)cc1`, the cytotoxicity call was “inactive”. As to `COCC(=O)Nc1ccc2c(c1)OC[C@@H](C)N(Cc1ccccc1F)C[C@H](C)[C@H](OC)CN(C)C2=O`, the cytotoxicity call was “inactive”. As for `CC(C)(C)[S@](=O)N1Cc2cc(C(=O)N[C@@H]3CCN(Cc4ccccc4)C3)nc(-c3cccc(-c4cccnc4)c3)c2[C@@H]1CCO`, the entry is “inactive”; as for `COc1ccc2c3c([nH]c2c1)[C@@H](CO)N(Cc1ccc(cc1)Cl)C[C@]13CCN(CC1)Cc1nccs1`, “inactive”; as for `CC/1=C(CCC(=O)O)/C/2=C/c3[nH]c(c(c3CCC(=O)O)C)/C=C/3\N=C(/C=C/4\N=C(\C=C1/N2)C(=C4C)C=C)C(=C3C)C=C`, “active”.

With `NCCC(=O)N1c2ccccc2Sc2ccccc21`, the cytotoxicity call is “inactive”. As for `COC(=O)C1=C2CC[C@H](CO)NC(=O)N[C@H](Cc3ccccc3)C(=O)NCc3cn(nn3)C[C@@H](Cc3ccccc3)NC(=O)c3oc(c(C(=O)OC)c3C(=O)OC)CC[C@H](CO)NC(=O)N[C@H](Cc3ccccc3)C(=O)NCc3cn(nn3)C[C@@H](Cc3ccccc3)NC(=O)C(=C1C(=O)OC)O2`, the entry is “inactive”; as for `Cc1cc(SCc2ccc(F)cc2)c(C)cc1Cl`, “inactive”; as for `C[C@@H]1CN([C@@H](C)CO)C(=O)c2cccc(NS(=O)(=O)c3cccs3)c2O[C@H]1CN(C)S(=O)(=O)c1ccc(F)cc1`, “inactive”.

With `C[C@H](CO)N1C[C@H](C)[C@H](CN(C)S(=O)(=O)c2cn(C)cn2)Oc2ncc(C#Cc3ccccc3)cc2C1=O`, the cytotoxicity call is “inactive”.

For the compound `COc1ccc2c3c([nH]c2c1)[C@@H](CO)N(Cc1ccc(cc1)Cl)C[C@]13CCN(CCc2ccccc2)CC1`, the cytotoxicity call is “active”.

Turning to `C[C@H](CO)N1C[C@H](C)[C@@H](CN(C)Cc2ccc(C(=O)Nc3ccccc3N)cc2)Oc2c(NC(=O)c3ccc(-c4nccs4)cc3)cccc2C1=O`, the cytotoxicity call is “inactive”.

`C[C@@H]1CN([C@@H](C)CO)S(=O)(=O)c2ccc(C#Cc3ccc(F)cc3)cc2O[C@H]1CN(C)C(=O)CN(C)C`: the cytotoxicity call is “inactive”. As to `COc1ccc(S(=O)(=O)N(C)C[C@@H]2Oc3ccc(NC(=O)Nc4cccc5c4CCCC5)cc3CC(=O)N([C@@H](C)CO)C[C@@H]2C)cc1Cl`, the cytotoxicity call is “inactive”. With `Cc1ccc(S(=O)(=O)Oc2ccc(/N=N/c3ccc(-c4ccc(/N=N/c5c(O)ccc6cc(S(=O)(=O)O)cc(S(=O)(=O)O)c56)c(C)c4)cc3C)cc2)cc1`, the cytotoxicity call is “inactive”. For `COc1ccc([C@@H]([C@H](Cc2ccccc2)OC(C)=O)N2C[C@H]3[C@H]([C@@H](OC(C)=O)c4ccccc4)ON(C)[C@H]3[C@@H]2Cc2ccccc2)cc1`, the cytotoxicity call was “active”.

For the compound `COc1ccc(C#Cc2cnc3c(c2)C(=O)N([C@H](C)CO)C[C@H](C)[C@H](CN(C)C(=O)NC(C)C)O3)cc1OC`, the cytotoxicity call was “inactive”.

Turning to `CC(O)C(=O)Nc1c(I)c(C(=O)NC(CO)CO)c(I)c(C(=O)NC(CO)CO)c1I` (stereo unspecified), the cytotoxicity call is “inactive”. As for `C[C@@H]1CCCCO[C@@H](CN(C)CC2CCCCC2)[C@H](C)CN([C@H](C)CO)C(=O)c2cc(NC(=O)NC3CCCCC3)ccc2O1`, the entry is “inactive”. As for `C[C@@H]1CCCCO[C@H](CN(C)S(=O)(=O)c2cccs2)[C@@H](C)CN([C@@H](C)CO)C(=O)c2cc(NC(=O)Nc3ccc(C(F)(F)F)cc3)ccc2O1`, the entry is “active”; as for `C[C@H](O)C#Cc1ccc2c(c1)O[C@@H](CN(C)C(=O)c1ccccc1)[C@@H](C)CN([C@H](C)CO)S2(=O)=O`, “inactive”. Turning to `O=C(C[C@H]1CC[C@H]2[C@@H](COC[C@@H](O)CN2C(=O)Nc2ccc(Cl)cc2)O1)NC1Cc2ccccc2C1`, the cytotoxicity call was “active”. As for `COc1ccc(S(=O)(=O)Nc2ccc3c(c2)CC(=O)N([C@H](C)CO)C[C@@H](C)[C@H](CN(C)Cc2ccc(C(=O)O)cc2)O3)cc1`, the cytotoxicity call was “inactive”. As for `COc1ccc(S(=O)(=O)Nc2ccc3c(c2)C(=O)N([C@@H](C)CO)C[C@H](C)[C@@H](CN(C)C(=O)Nc2ccc4c(c2)OCO4)OCCCC[C@@H](C)O3)cc1`, the entry is “inactive”. In the case of `COc1ccc(CN(C)C[C@H]2OCCCC[C@H](C)Oc3ccc(NS(=O)(=O)c4ccc(Cl)cc4)cc3C(=O)N([C@@H](C)CO)C[C@H]2C)cc1`, the cytotoxicity call was “inactive”. In the case of `COc1ccc(S(=O)(=O)Nc2cccc3c2O[C@H](CN(C)Cc2ccc(Oc4ccccc4)cc2)[C@@H](C)CN([C@H](C)CO)C3=O)cc1`, the cytotoxicity call was “inactive”. As for `Cc1ccc(S(=O)(=O)N2C[C@H](O)COC[C@@H]3O[C@@H](CC(=O)NCc4ccc5c(c4)OCO5)CC[C@H]32)cc1`, the entry is “inactive”. For `COc1ccc(NC(=O)Nc2ccc3c(c2)CC(=O)N([C@@H](C)CO)C[C@@H](C)[C@H](CN(C)Cc2ccc(C(F)(F)F)cc2)O3)cc1`, the cytotoxicity call is “active”.

Consider `CC(C)NC(=O)N(C)C[C@H]1Oc2c(NC(=O)Nc3ccc4c(c3)OCO4)cccc2C(=O)N([C@H](C)CO)C[C@H]1C`, for which the cytotoxicity call is “inactive”.

On to `C=CCC[C@H](Cc1ccc(F)cc1)C(=O)O[C@@H](CNC(=O)[C@@H](CC=C)CC(=O)N[C@H](CO)Cc1ccccc1)c1ccccc1`, for which the cytotoxicity call is “inactive”.

As for `Cc1cc(C(=O)Nc2cccc3c2O[C@H](CN(C)C(=O)Nc2ccc4c(c2)OCO4)[C@H](C)CN([C@@H](C)CO)C3=O)n(C)n1`, the cytotoxicity call is “inactive”. As for `Cc1cc(Oc2ccnc3cc(Cl)ccc23)ccc1Cl`, the entry is “inactive”; as for `C[C@@H]1CN([C@@H](C)CO)C(=O)c2cc(NS(=O)(=O)c3ccc(Cl)cc3)ccc2O[C@H]1CN(C)Cc1ccc(Oc2ccccc2)cc1`, “inactive”; as for `C[C@@H]1CCCCO[C@H](CN(C)CC2CCCCC2)[C@@H](C)CN([C@H](C)CO)C(=O)c2cc(NC(=O)Nc3ccc(F)cc3)ccc2O1`, “inactive”.
